In the supplement of paper PMC6555819 one finds PBM binding z-score data, which are given here for six sequences.

What all share (assay): PBM binding z-score (relative to random genomic background probes); higher = stronger binding; sequences stand for … in GC…GCGATTGACAGCGTAGAATGAAGG
Experiment [1] deals with RARb homodimer (NR concentration 270 nM). In a few lines:
(§1)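 Ligand-free nuclear receptor dimers were bound for 1 h to custom Agilent 4×180K protein-binding microarrays. Detection used antibodies against each partner (one per run). Binding z-scores rest on regression-normalized fluorescence, with random background probes as the reference.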

Experiment [2] relates to RARg:RXRa (NR concentration 270 nM, RXRa partner concentration 90 nM). An outline of the steps: as §1
For experiment [3], the system named is RARg homodimer (NR concentration 270 nM). An outline of the steps:
as §1

Experiment [4] relates to RXRa DBDmut IVT, anti-RXR (DBD mutation: RXRa K156A/R161A, NR concentration 90 nM). An outline of the steps:
as §1

Experiment [5] has as its system THRa:RXRa (NR concentration 90 nM, RXRa partner concentration 90 nM). In a few lines:
as §1

In experiment [6] the test system is THRa homodimer (NR concentration 90 nM). In a few lines:
as §1

For experiment [7], the system named is VDR:RXRa (NR concentration 270 nM, RXRa partner concentration 90 nM). An outline of the steps: as §1
The test system of experiment [8] is VDR homodimer (NR concentration 270 nM). An outline of the steps: as §1
The test system of experiment [9] is RXRa homodimer (NR concentration 180 nM). In a few lines: as §1

With TAGCCTAGGTCAAGCGGGCCAGTATAGTGTCGGC, the PBM binding z-score in experiment [1] was 3.29; in experiment [2] it was 4.34; in experiment [3] it was 5.14; in experiment [4] it was 0.428; in [5], 2.9; in experiment [6] it was 0.702. Moreover, the PBM binding z-score in [7] is 2.6; in [8] it was -0.353.
In the case of TAGCCTAGGTTATGCGGGCCAGTATAGTGTCGGC, the PBM binding z-score in experiment [1] was 0.219; in [2], -0.108; in experiment [3], 0.272; in [4], -0.93; in [9] it was 0.14; in experiment [6] it was -0.669. Further, the PBM binding z-score in [8] is -0.934.
Consider TCGAGTAGGTTACGGGGTCATTCAGGGATGAAGA, for which the PBM binding z-score is 3.99 in [1]; 5.96 in experiment [2]; 4.05 in [3]; 2.36 in [4]; 7.78 in experiment [9]; 2.5 in experiment [6]. Also, the PBM binding z-score came to 6.34 in [7] and 5.89 in experiment [8].
On to CCTACTGGGCCACGTAAGGTCATTGATTCAGTGA, for which the PBM binding z-score was 3.87 in experiment [1]; 3.33 in experiment [2]; 3.01 in [3]; 0.502 in experiment [4]; 3.33 in experiment [9]; 4.46 in experiment [6]. For the same sequence, in [8], the PBM binding z-score worked out at 2.84.
Consider CCTACTGGGCGACGAAAGGTCATTGATTCAGTGA, for which the PBM binding z-score in experiment [1] was 4.11; in [2], 4.14; in [3], 3.31; in [4], 0.216; in experiment [5], 3.13; in experiment [6], 0.124. For the same sequence, the PBM binding z-score in experiment [7] was 3.36; in experiment [8], 1.38.
For CGAACGAGGTCAGAACAGGACAGTGAAGGATGAT, the PBM binding z-score worked out at 3.19 in experiment [1]; 4.63 in [2]; 4.76 in experiment [3]; 3 in experiment [4]; 4.37 in experiment [9]; 1.37 in [6]. The PBM binding z-score in [8] came out at 2.1.
